This is part of a sample that, as a whole, favours compounds with a hit. Of some 79,000 tested, about 15% had one in any assay. Rule as the data show it: active = growth inhibition above about 70%; inactive = the rest.
Key:
[1] = NCI Yeast Anticancer Drug Screen. Data for the rad50 strain (AID 155);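 also: 0% = growth of vehicle-only cultures of the same strain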; details: S. cerevisiae rad50 strain growth inhibition; at 50.0 µM; active compounds read high
How it was run: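 Cells are treated with compound, grown, and their growth is then scored against vehicle-only cultures of the same repair-deficient yeast strain.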

[2] = NCI Yeast Anticancer Drug Screen. Data for the mec2-1 strain (AID 157); details: S. cerevisiae mec2-1 strain, at 50.0 µM, active compounds read high
How it was run: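 Test agents were screened against the mec2-1 yeast strain, with defined DNA repair or cell cycle alteration. Growth was scored as inhibition against vehicle-only controls.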

[3] = NCI Yeast Anticancer Drug Screen. Data for the mlh1 rad18 strain (AID 175); details: S. cerevisiae mlh1 rad18 strain growth inhibition; at 50.0 µM; active compounds read high
How it was run: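 In this whole-cell yeast screen, a strain with altered DNA damage repair is challenged with compound, and its growth is measured against matched vehicle-treated controls.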

Measured: growth inhibition

NC(CCC(=O)OCc1ccccc1)C(=O)OCc1ccccc1 (stereo not drawn)
inactive: [1] -0.95% | [2] -14.3% | [3] 9.25%

Cc1ccc(NC(=O)/C=C/C(=O)O)c(NC(=O)/C=C/C(=O)O)c1
inactive: [1] 4.8% | [2] -1.15% | [3] 28.8%

Cc1nc2c(Cl)c(Cl)ccc2s1
inactive: [1] 3.6% | [2] -20.9% | [3] 24.2%

C=CCOc1cccc(OCC=C)c1C
inactive: [1] -14.9% | [2] -20% | [3] -3.9%

O=C(CN1C(=O)c2ccccc2C1=O)c1ccc(Br)cc1
inactive: [1] 14.2% | [2] 16.1% | [3] 12.9%

Cc1ccc(S(=O)(=O)Nc2ccccc2C2Nc3ccccc3C(=O)O2)cc1 (stereo not drawn)
inactive: [1] -23.5% | [2] -7.4% | [3] -13.1%

COc1ccc2ccccc2c1/C=N/N1CCCCC1
inactive: [1] 32.3% | [2] 19.6% | [3] 1.05%

COc1ccc(/C=N\NC(=O)OC(C)(C)C)c(OC)c1OC
inactive: [1] -23.8% | [2] -33.4% | [3] -24.4%

COc1cc(/C=C2\CN(C)C(=O)C2=O)ccc1O
inactive: [1] -11.7% | [2] -27.2% | [3] -12.2%

N#C/C(=C1C=C(Br)/C(=N\O)C=C\1Cl)c1ccc(Cl)cc1
inactive: [1] 30.9% | [2] 4.55% | [3] 27.7%

COc1cc2c(cc1O)C(Cc1ccc(OC)c(OC)c1)N(C)CC2 (stereo not drawn)
inactive: [1] 4.25% | [2] 0.85% | [3] 2.35%

CCC(=O)N/N=C/C=N/NC(=O)c1ccncc1
inactive: [1] -30.7% | [2] -31.8% | [3] -7.25%

CCOc1ccc(/C=N/NS(=O)(=O)c2ccc(C)cc2)cc1
inactive: [1] -3.6% | [2] -34.5% | [3] -8.2%

N#C/C(=C/c1c(O)ccc2ccccc12)C(N)=O
inactive: [1] 33.7% | [2] 18.4% | [3] 60.9%

COc1ccc(-c2cc(=O)c3c(O)cc(C)cc3o2)cc1OC
inactive: [1] -23.9% | [2] -25.6% | [3] -21.6%

O=[N+]([O-])c1cccc(S(=O)(=O)OCCOc2ccccc2)c1
inactive: [1] 30.7% | [2] 4.15% | [3] 17.6%

O=c1oc(/C=C/c2ccccc2)nc2cc(Cl)ccc12
inactive: [1] 19.6% | [2] 10.1% | [3] 10.4%

NC(=S)N/N=C/c1cc([N+](=O)[O-])ccc1Cl
inactive: [1] 10.8% | [2] -9.75% | [3] 10.2%

CCN(CC)CCCOC(=O)N(Cc1ccc(Cl)cc1)C1CC1
inactive: [1] 51.2% | [2] 12.8% | [3] 46.6%

COc1cc(/C=N/N2CCCCC2)cc(OC)c1OC
inactive: [1] -19% | [2] -16.6% | [3] -21.8%

CS(=O)(=O)c1ccc(NN)c(S(C)(=O)=O)c1
inactive: [1] -9.4% | [2] -10.3% | [3] 11.8%

CCCCOc1cc(C(=O)NCCN(CC)CC)c2ccccc2n1
inactive: [1] -2.1% | [2] -9.6% | [3] 1.9%

COc1ccccc1Oc1ccc(N=Cc2ccc(C)cc2)cc1
inactive: [1] -16.4% | [2] -25.3% | [3] 5.3%

Nc1cc(S(=O)(=O)c2ccc(O)c(N)c2)ccc1O
inactive: [1] 5.1% | [2] -0.85% | [3] 9.05%

O=C(/C(=N/N=C\c1ccc([N+](=O)[O-])cc1)c1ccccc1)c1ccccc1
inactive: [1] -10.6% | [2] -18.4% | [3] -1.25%

NC(=O)C(=O)N/N=C/c1ccc2c(c1)CCC2
inactive: [1] -2.45% | [2] -10.9% | [3] 8.3%

COc1cc(/C=N/NC(=O)c2cccs2)cc(OC)c1OC
inactive: [1] -12.8% | [2] -26.1% | [3] -13.3%

CC(C)N(C)c1ccc(N=Nc2cc(Cl)ccc2Cl)cc1
inactive: [1] -27.6% | [2] -36.8% | [3] -24.4%

CC(=O)CCN(Cc1ccccc1)Cc1ccccc1
inactive: [1] 1.7% | [2] -1.95% | [3] 22.4%

COc1cccc(CNc2ccc(SC)cc2)c1OC
inactive: [1] 10.2% | [2] 12.9% | [3] 18.9%

O=[N+]([O-])c1cc([N+](=O)[O-])c2nc3ccccn3c2c1
inactive: [1] -1.85% | [2] -43.9% | [3] -11.7%

CCOC(=O)C(=Cc1c[nH]c2ccc(Br)cc12)C(=O)OCC
inactive: [1] -17.5% | [2] -22.9% | [3] -5.15%

CCOc1ccc(N2C(=O)C3C4c5ccccc5C(c5ccccc54)C3C2=O)cc1 (stereo not drawn)
inactive: [1] 27% | [2] 6.45% | [3] 29%

COc1ccc(C(C#N)N2CCOCC2)cc1 (stereo not drawn)
inactive: [1] 17.8% | [2] -11.7% | [3] 5.35%

S=C(S)N1CCC(CCCC2CCN(C(=S)S)CC2)CC1
inactive: [1] -9.1% | [2] -22.1% | [3] -13.2%

COc1ccc(C(=O)CC2CCCC(CC(=O)c3ccc(OC)cc3)N2C)cc1 (stereo not drawn)
inactive: [1] 5.4% | [2] -6.05% | [3] 30.4%

COc1ccc(CCN2C(=O)CSC2=S)cc1OC
inactive: [1] -14% | [2] -17.4% | [3] -2.6%

CCCCCCCCCCCC(O)CCCCC (stereo not drawn)
inactive: [1] -15% | [2] -48.4% | [3] -38.9%

O=C(O)/C=C\C(=O)Nc1ccccc1NC(=O)/C=C/C(=O)O
inactive: [1] 3.45% | [2] -26.1% | [3] -16.2%

OCCN(CCO)C(CO)(CO)CO
inactive: [1] 0.7% | [2] -12.8% | [3] 24.8%

O=C1OC(c2ccc(Cl)cc2)=N/C1=C\c1ccccc1
inactive: [1] -4.85% | [2] -5.5% | [3] -6.65%

COc1ccc(/C=C/C(=O)c2ccc(Cl)cc2)c(OC)c1
inactive: [1] 20.5% | [2] -11.9% | [3] 8.75%

C[n+]1ccccc1/C=C/c1cccc(O)c1
inactive: [1] 14% | [2] -19.9% | [3] 17.8%

COc1cc(OC)cc(C(=O)Cl)c1
inactive: [1] -24.4% | [2] -40% | [3] -16.1%

CCCCN1CCNCC1
inactive: [1] 10.1% | [2] -1.95% | [3] -2.55%

Cc1c(Cl)cccc1N1C(=O)CC(Sc2ccccc2N)C1=O (stereo not drawn)
inactive: [1] 1.05% | [2] -13.9% | [3] 3%

O=[N+]([O-])c1ccc2nc3c(nc2c1)-c1cccc2cccc-3c12
inactive: [1] 2.15% | [2] -15.9% | [3] 12.3%

COc1cc(-c2cc(=O)c3c(O)cc(C)cc3o2)cc(OC)c1OC
inactive: [1] -0.85% | [2] -9.8% | [3] -17.8%

c1coc(-c2nc(N=C3N=c4ccccc4=N3)[nH]c2-c2ccco2)c1
inactive: [1] 16.6% | [2] 18.9% | [3] 4%

O=CNC(Cc1ccc(O)cc1)C(=O)O (stereo not drawn)
inactive: [1] 4.1% | [2] -30.4% | [3] -8.4%

CN(C)/C=C/C(=O)c1ccccc1[N+](=O)[O-]
inactive: [1] 16.7% | [2] -11.4% | [3] 12.2%

Cc1ccc(COC(=O)c2cccnc2)cc1
inactive: [1] -16.4% | [2] -18.6% | [3] 8.65%

Cc1ccc(S(=O)(=O)NCN2C(=O)c3ccccc3C2=O)cc1
inactive: [1] -3.75% | [2] -3.85% | [3] 1.55%

CCCCCCC(=O)C(CCCC)(C(=O)OCC)C(=O)OCC
inactive: [1] 0.4% | [2] -9.4% | [3] 7.35%

Cc1cc(Cl)ccc1NCN1C(=O)c2ccccc2C1=O
inactive: [1] -6.8% | [2] -8.9% | [3] 15.8%

O=C(CCc1ccc(O)cc1)N/N=C/c1cc(Br)ccc1O
inactive: [1] -29.6% | [2] -38.4% | [3] -20.6%

O=C(O)C1=C(C2CCCCC2)C(=O)c2ccccc21
inactive: [1] 7.75% | [2] -15.8% | [3] 20.9%

C(=NCC1CCC(CN=Cc2ccco2)CC1)c1ccco1 (stereo not drawn)
inactive: [1] -21% | [2] -24.8% | [3] -12.5%

O=C(O)c1ccccc1Oc1ccccc1C(=O)O
inactive: [1] -8.75% | [2] -22.9% | [3] -22.6%

COc1ccc(C(C(N)=O)N2CCCC2)cc1 (stereo not drawn)
inactive: [1] 1% | [2] -19.6% | [3] 16.6%

Cc1cccc(C2NC(=O)c3ccccc3N2)c1 (stereo not drawn)
inactive: [1] 9.35% | [2] -15.8% | [3] 10.5%

Clc1nc(Oc2ccccc2)nc(-c2cn(-c3ccccc3)c3ccccc23)n1
inactive: [1] 2.05% | [2] -12.6% | [3] -6.35%

C=CCCCCCCCCC(=O)Cl
inactive: [1] 33.9% | [2] 3.35% | [3] 11.1%

N#C/C(=C1C=C/C(=N/O)C(Br)=C/1)c1ccccc1
inactive: [1] 50.1% | [2] 13.2% | [3] 22%

O=C(/C=C/C=C/c1ccccc1)c1ccc(Cl)cc1
inactive: [1] -12.3% | [2] -27.4% | [3] 3.5%

O=C(NC(CO)C(O)c1ccc([N+](=O)[O-])cc1)C(Cl)Cl (stereo not drawn)
inactive: [1] -32.2% | [2] -35.6% | [3] -19.5%

Reference: PubChem BioAssay (NCI)
